Experimental findings from PubChem BioAssay AID1347076 (National Center for Advancing Translational Sciences (NCATS), 2019) are described below.

Several values for one entry are separate records, joined by “and”; a condition that tells them apart may be missing. Equal values may be shown once. The campaign covered roughly 400,000 compounds. About 13,000 (3.2%) were called active. Not shown: some 18% with an inconclusive outcome. This excerpt belongs to a sample that is enriched for actives. Values without a mark were called inactive. The call rests on the fitted dose curve; in most records, active means well fitted cell-killing curve with a large enough effect; inconclusive means small, poorly fitted or top-dose-only effect, or effect the other way; inactive means flat fitted curve, though single readings scatter.
On the % scale 0 is the no-effect control and ±100 the full control effect; potency means the concentration at half of the fitted maximal effect.

The test can be described thus: qHTS assay for MDR1-selective chemotherapeutics: Primary screen using the drug-selected MDR subline cells KB-V1. Further: nearly all actives have a fitted effect of over 60% in size. The settings on record: KB-V1 MDR cells viability, CellTiter-Glo, 72 h; series mostly up to 46.1 µM; activity change, negative = cytotoxicity: at the top concentration. In a few lines:
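KB-V1 MDR subline cells in DMEM (phenol-red free, 10% FBS) exposed to compounds in qHTS concentration series for 72 h at 37 degrees C. Viability read by CellTiter-Glo luminescence; concentration-effect curves fitted after normalization and correction.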
A general note: qHTS replaces the single test concentration by a dilution series.
Regarding `CCOc1ccc(NC(=O)C2CCN(S(=O)(=O)c3cc(-c4noc(C)n4)ccc3C)CC2)cc1`, the “activity change, negative = cytotoxicity” value was -3.59%. With `COc1ccccc1-c1nnc2n1N=C(c1ccc(OC(F)F)c(OCC3CC3)c1)CS2`, the “activity change, negative = cytotoxicity” value is -13%.

`CCC(=O)N1CCc2cc(Br)cc(S(=O)(=O)CCC(=O)NCCc3ccc(OC)c(OC)c3)c21`: the “activity change, negative = cytotoxicity” value was 0%. Regarding `CC1(C(=O)Nc2cccc3c2CCCC3)CCN1C(=O)C1(c2ccccc2)CC1` (configuration not stated), the “activity change, negative = cytotoxicity” value is -0.882%.

With `COC(=O)C[C@H]1C[C@@H]2c3cc(N(C)C)ccc3O[C@@H]2[C@H](CO)O1`, the “activity change, negative = cytotoxicity” value is 12%. For the compound `Cc1cc2c3ccccc3[nH]c(=O)n2n1`, the “activity change, negative = cytotoxicity” value was 15.2%. For the compound `CC(=O)c1ccc(NC(=O)CCc2nc(-c3ccc(C)cc3)no2)cc1`, the “activity change, negative = cytotoxicity” value was -10%. Same read-out and setting: under `COc1cc(/C=N/NC(=O)c2ccoc2C)ccc1OCCN1CCCCC1` stands 22.5%. As to `C=CCN1CCN(c2ccncc2S(=O)(=O)N2CCN(C)CC2)CC1`, the “activity change, negative = cytotoxicity” value was -1.22%. With `O=C(CN1CCN(S(=O)(=O)c2ccc3ccccc3c2)CC1)NC(=O)NC1CCCCC1`, the Potency was 18.4 µM (active). For `COc1ccc(Br)cc1CN(C)CC(=O)Nc1cc(Cl)cc(Cl)c1`, the Potency was 7.31 µM (active). In the case of `Cc1nn(Cc2ccc(Cl)cc2)c(Cl)c1/C=N/NC(=O)c1cccnc1`, the “activity change, negative = cytotoxicity” value is 1.6%. For the compound `Cc1ccc(CNC(=O)CN2CCN(Cc3ccc(Cl)cc3)C2=O)cc1`, the “activity change, negative = cytotoxicity” value is -13%. Same read-out and setting: under `CCOc1ccc(CCN2C(=S)N([C@@H](CC(C)C)CN3CCC[C@@H]3CN3C(=S)NC[C@@H]3Cc3ccc(O)cc3)C[C@@H]2Cc2ccc(O)cc2)cc1` stands -23.8%; under `CCCCNC(=O)Cn1c(SCc2cccc(Cl)c2)nc2ccncc21`, 24.9%. Consider `CCOc1ccc(S(=O)(=O)N2CCN=C2Cc2ccccc2)cc1C`, for which the “activity change, negative = cytotoxicity” value was -1.27%.

As for `CCN(Cc1cc2cc(C)ccc2[nH]c1=O)S(=O)(=O)c1ccccc1`, the Potency is 3.66 µM (active). Consider `Cc1ccccc1-c1ccc2c(c1)O[C@@H](CN(C)Cc1ccc(C(=O)O)cc1)[C@@H](C)CN([C@H](C)CO)S2(=O)=O`, for which the “activity change, negative = cytotoxicity” value was -0.477%. For `N=c1c2c3c(sc2ncn1CCCN1CCOCC1)CCCCC3`, the Potency was 8.2 µM (active). As to `C=C1C(=O)[C@]23C[C@H]1CCC2[C@@]1(C)C(C[C@@H]3O)[C@](C)(C(=O)O)CC[C@@H]1O` (some centres not stated), the “activity change, negative = cytotoxicity” value was -2.82%. Consider `O=C(NC(Nc1nc2ccc([N+](=O)[O-])cc2s1)(C(F)(F)F)C(F)(F)F)c1ccccc1`, for which the Potency is 0.517 µM (active). For `COCCNC(=O)c1ccc2c(c1)N=C(C)c1cc(C)ccc1S2`, the Potency is 0.92 µM (active). Take `C=CCOc1cccc(C2NC(=O)c3ccccc3O2)c1` (configuration not stated): the “activity change, negative = cytotoxicity” value was -7.2%. `CN(C)c1cccc(C(=O)Nc2nc3ccc(S(=O)(=O)NC(C)(C)C)cc3s2)c1`: the Potency is 20.6 µM (active). As for `CC1(C(=O)NS(=O)(=O)c2ccccc2Cl)CCN1C(=O)c1cccc(F)c1` (configuration not stated), the “activity change, negative = cytotoxicity” value was 2.05%. For `CCn1c(NCCc2ccc(OC)c(OC)c2)nc2c1c(=O)n(C)c(=O)n2C`, the Potency is 4.61 µM (active). On to `COc1ccc(CCNC(=O)C(=O)NCC2CCCN2S(=O)(=O)c2cccs2)cc1OC` (configuration not stated), for which the “activity change, negative = cytotoxicity” value is -25.2%. Regarding `COc1ccc(COC(=O)NC(C(=O)O)c2ccccc2)cc1` (configuration not stated), the “activity change, negative = cytotoxicity” value is 0.328%. Turning to `COc1ccc(Cn2c(=O)oc3ccccc32)cc1`, the “activity change, negative = cytotoxicity” value was 1.97%. On to `CCN1CCN(C(=O)c2ccc(CN(c3ccc(C)c(C)c3)S(C)(=O)=O)cc2)CC1`, for which the “activity change, negative = cytotoxicity” value was -5.68%. On to `CC1(C(=O)NS(=O)(=O)c2ccccc2)CCN1C(=O)Cc1ccc(-c2ccccc2)cc1` (configuration not stated), for which the “activity change, negative = cytotoxicity” value is 2.72%. `Cc1cc(C)c2sc(NC(=O)c3ccc(S(=O)(=O)N4CCCC4)cc3)nc2c1`: the “activity change, negative = cytotoxicity” value is 0%. On to `OC(c1ccccc1)c1nc(/C=C/c2ccc(C(F)(F)F)cc2)cs1` (configuration not stated), for which the “activity change, negative = cytotoxicity” value is 20.1%.

Regarding `COc1cc([N+](=O)[O-])ccc1NC(=O)CN1CCCC1`, the “activity change, negative = cytotoxicity” value was 1.92%.

As for `Cc1ccc(S(=O)(=O)N2CCOCC2)cc1C(=O)NC(=S)N(Cc1ccccc1)C(C)C`, the Potency was 11.6 µM (active).

Take `COc1ccc(C(=O)N2CC3(C)CC2CC(C)(C)C3)cc1OC` (configuration not stated): the Potency was 23.1 µM (active). Turning to `COc1ccc(CC(=O)Nc2c3c(nn2-c2cccc(Cl)c2)CS(=O)C3)cc1` (configuration not stated), the “activity change, negative = cytotoxicity” value is -4.66%. As to `CCOC(=O)C1=CC[C@@H](c2ccccc2)N(S(=O)(=O)c2ccc(C)cc2)[C@H]1c1cccc(OC)c1`, the “activity change, negative = cytotoxicity” value was -19.1%. On the same count and under the same terms, next, `COc1ccc(NC(=O)N(C)C[C@H]2Oc3ncc(C#C[C@@H](C)O)cc3C(=O)N([C@H](C)CO)C[C@H]2C)cc1`: -2.19%; `COC(=O)c1ccc2nc(-c3ccc(C)cc3)c(Cc3ccc(OC)cc3C)n2c1`: -24.1%. For the compound `O=C(CSc1ncc(CO)n1Cc1ccc(F)cc1)NCc1ccco1`, the “activity change, negative = cytotoxicity” value was -4.36%. In the case of `CCCCCNC(=O)C(c1ccc(OC)cc1)n1c(=O)c(-c2ccccc2)nc2ccccc21` (configuration not stated), the “activity change, negative = cytotoxicity” value was -20.4%.

Consider `Cc1ccc(F)cc1NC(=O)CCSc1nc(-c2ccco2)cc(C(F)(F)F)n1`, for which the “activity change, negative = cytotoxicity” value is -19.2%.

In the case of `CCOc1ccc(S(=O)(=O)N2CCN(C(=S)NCC3CCCO3)CC2)cc1` (configuration not stated), the “activity change, negative = cytotoxicity” value is -3.32%.

In the case of `O=C(Nc1ccc2c(c1)OCCO2)C(C1CC1)N1CCC(Cc2ccccc2)CC1` (configuration not stated), the “activity change, negative = cytotoxicity” value is 6.42%.

As to `COc1cccc(C(NC(C)=O)c2nc(-c3ccccc3OC)cs2)c1` (configuration not stated), the “activity change, negative = cytotoxicity” value is -18.7%. Still for that read-out and setting: under `COc1cccc(CNS(=O)(=O)c2ccc3c(c2)CC(C)N3C(C)=O)c1` (configuration not stated) stands -12.7%.

For `C#C[C@]1(O)CC[C@H]2[C@@H]3CCC4=CC(=O)CC[C@@H]4[C@H]3CC[C@@]21CC`, the Potency was 13 µM (active) and 7.31 µM (active). On to `CN(c1ccccc1)S(=O)(=O)c1cc(C(=O)Nc2nc3ccccc3[nH]2)ccc1Cl`, for which the Potency is 3.66 µM (active). Consider `c1c2c(cc3sc(N4CCCCC4)nc13)OCCO2`, for which the Potency is 20.6 µM (active). As to `Cc1sc2ncnc(SCC(=O)NC3CCS(=O)(=O)C3)c2c1C` (configuration not stated), the “activity change, negative = cytotoxicity” value was -1.3%. With `COC(C(=O)Nc1ccc(S(=O)(=O)Nc2ccc(C)c(C)c2)cc1)c1ccccc1` (configuration not stated), the Potency was 20.6 µM (active). Regarding `CCOC(=O)c1ccc(-c2ccc3ncnc(N(C)Cc4sccc4C)c3c2)o1`, the “activity change, negative = cytotoxicity” value was -3.7%. For `OC(CBr)CN1CCCCC1` (configuration not stated), the “activity change, negative = cytotoxicity” value is 6.25%. With `O=NN(CCCl)C(=O)NCCc1cccc[n+]1[O-]`, the “activity change, negative = cytotoxicity” value was 18.4%. The same measure, in the same setting: next, `N#Cc1ccc(OC2=NS(=O)(=O)c3ccccc32)cc1`: -10.2%. Take `O=S(=O)(Nc1ccc2nc(-c3cccc(Cl)c3)oc2c1)c1ccccc1`: the “activity change, negative = cytotoxicity” value is 2.99%. As to `O=C(OCc1nc2ccccc2[nH]1)C1CCCCC1`, the “activity change, negative = cytotoxicity” value was 27.9%. Same read-out and setting: under `CCOc1ccc(N(CC)S(=O)(=O)N2CCCC(C(=O)Nc3ccc(C(C)=O)cc3)C2)cc1` (configuration not stated) stands -22.2%; under `Cc1sc(NC(=O)c2ccc3ncsc3c2)c(C(N)=O)c1C`, 16.3%; under `CC(C)NC(=O)N1Cc2cc(C(=O)NCC(F)(F)F)nc(-c3cccc(-c4cc5ccccc5o4)c3)c2[C@@H]1CCO`, -2.81%. On to `CCS(=O)(=O)N1CCc2cc(C(=O)NCc3ccc(OC)cc3)ccc21`, for which the “activity change, negative = cytotoxicity” value was 3.83%.
